A short description of test [1]: qHTS assay to identify small molecule antagonists of the androgen receptor (AR) signaling pathway using the MDA cell line in the presence of 0.5 nM R1881 - cell viability counter screen (AID 1259242). Further: nearly all actives have a fitted effect of over 45% in size. The method in brief: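 Cytotoxicity toward MDA-kb2 cells is measured by CellTiter-Fluor live-cell protease fluorescence after 16 hr compound exposure at 37C in the presence of 0.5 nM R1881 stimulator.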

The target in test [2] is Estrogen receptor (Homo sapiens) (UniProt P03372). The test is described as follows: qHTS assay to identify small molecule antagonists of the estrogen receptor alpha (ER-alpha) signaling pathway using the BG1 cell line in the presence of 0.1 nM 17-beta-estradiol (AID 1259244). Further: nearly all actives have a fitted effect of over 50% in size. The gist of the method:
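After 5 days in hormone-depleted medium (charcoal-stripped serum, no phenol red), VM7Luc4E2 cells were seeded, incubated 24 h, then co-treated with compound and 0.1 nM (final) estradiol for 22 h before luminescence detection.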

Test [3] can be described thus: qHTS assay to identify small molecule HDAC inhibitors (AID 1259364). Further: top concentration of the series differs between compounds; nearly all actives have a fitted effect of over 45% in size. The gist of the method: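 Homogeneous cell-based luminescent assay of endogenous class I/II HDAC activity; HCT-116 cells, 2 h compound exposure, 30 min HDAC-Glo development at RT.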
Test [4] can be described thus: qHTS assay to identify small molecule HDAC inhibitors - cell viability counter screen (AID 1259365). Further: series mostly up to about 92 µM; nearly all actives have a fitted effect of over 50% in size. The method in brief: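 Counter screen in wild-type HCT-116 cells: compounds dissolved in DMSO are pin-transferred onto overnight-plated cells and left 2hr at 37C. ATP-based CellTiter-Glo luminescence then measures viable cells.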
Test [5] is described as follows: qHTS assay to identify small molecule agonists of the sonic hedgehog signaling (Shh) pathway - cell viability counter screen (AID 1259366). Further: nearly all actives have a fitted effect of over 50% in size. The method in brief: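 Cells are plated at 2,000 per well and left 4hr at 37C, 5% CO2 before compound addition. After 23hr of treatment, CellTiter-Fluor reagent is added for 1hr at 37C and fluorescence is measured.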
The nature of test [6]: qHTS assay to identify small molecule antagonists of the sonic hedgehog signaling (Shh) pathway - cell viability counter screen (AID 1259367). Further: nearly all actives have a fitted effect of over 55% in size. The method in brief: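 Using CellTiter-Fluor, viability of Gli1-Luc reporter 3T3 cells is read by fluorescence in the wells used for the Shh luciferase assay. Treatment lasts 23 hr with conditioned medium, then reagent 1 hr at 37C.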

Test [7] can be described thus: qHTS assay to identify small molecule agonists of the sonic hedgehog signaling (Shh) pathway (AID 1259368; calls by dose curve;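 further: NIH/3T3-derived 3T3Gli1-Luc cells carrying a stable Gli1-driven firefly luciferase reporter; series mostly up to about 92 µM; nearly all actives have a fitted effect of over 15% in size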). The method in brief: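 Steps: seed 3T3 Gli1-Luc cells, incubate 4 hr at 37 C, pin-transfer compounds in DMSO alongside a positive control, incubate 24 hr, add luciferase detection reagent, wait 30 min at room temperature, read luminescence.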
A short description of test [8]: qHTS assay to identify small molecule antagonists of the sonic hedgehog signaling (Shh) pathway (AID 1259369; calls by dose curve; further: nearly all actives have a fitted effect of over 45% in size; further: potency means the concentration at half of the fitted maximal effect). The gist of the method: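 Inhibition of Shh signalling is measured as reduced Gli1-response-element firefly luciferase output in an NIH/3T3-derived stable reporter clone stimulated with conditioned medium for 24hr.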
Test [9] is described as follows: qHTS assay to identify small molecule phospholipidosis (PLD) inducers (AID 1259344; active means well fitted curve in the direction sought with a large enough effect; an effect the other way counts as inactive or inconclusive). The gist of the method: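 Fluorescent phospholipid staining (LipidTOX Red) measured by automated microscopy in fixed HepG2 cells after 24 h treatment; nuclei counterstained with Hoechst 33342; amiodarone as reference inducer.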

Unmarked numbers belong to inactive results. Inconclusive results are not listed. The source made the active and inactive calls. Unless noted, the call rests on the fitted dose curve; in most records, active means well fitted curve in the direction sought with a large enough effect in the repeat runs; inconclusive means weak or mixed curves; inactive means no such curve, though single readings can be large; an effect the other way counts as inactive or inconclusive.
On the % scale 0 is the no-effect control and ±100 the full control effect.

Sequence of Estrogen receptor (Homo sapiens) (P03372 whole entry, looked up): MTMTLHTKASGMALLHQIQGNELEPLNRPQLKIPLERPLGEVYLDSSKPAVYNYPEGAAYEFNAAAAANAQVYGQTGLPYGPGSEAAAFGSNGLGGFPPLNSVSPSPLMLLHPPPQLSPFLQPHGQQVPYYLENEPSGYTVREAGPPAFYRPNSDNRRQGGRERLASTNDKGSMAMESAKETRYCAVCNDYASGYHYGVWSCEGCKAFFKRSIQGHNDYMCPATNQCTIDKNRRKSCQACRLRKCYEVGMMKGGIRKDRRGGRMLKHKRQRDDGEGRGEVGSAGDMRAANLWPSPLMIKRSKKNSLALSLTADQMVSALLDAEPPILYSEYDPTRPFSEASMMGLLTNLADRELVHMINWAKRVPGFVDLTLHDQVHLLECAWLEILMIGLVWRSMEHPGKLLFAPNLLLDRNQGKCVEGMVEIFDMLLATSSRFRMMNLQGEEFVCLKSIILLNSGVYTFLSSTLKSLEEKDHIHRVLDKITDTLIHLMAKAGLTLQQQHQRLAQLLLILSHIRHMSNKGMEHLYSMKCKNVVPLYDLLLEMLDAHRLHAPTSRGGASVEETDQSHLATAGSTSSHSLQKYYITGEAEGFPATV

Turning to `c1ccc(Cc2ccccc2)cc1`, the result in test [1], in test [2], in test [4] and in test [7] was inactive. The Potency entry in test [3], in [5], in test [6] and in [8] was “inactive” each time.
For the molecule `CCCCOC(=O)CCC(C)=O`, the result in [1], in [2], in [4] and in test [7] was inactive. Moreover, the Potency entry in test [3], in test [5] and in test [6] was “inactive” throughout.
Take `Nc1ccn([C@@H]2O[C@H](CO)[C@@H](O)[C@@H]2O)c(=O)n1`: the result in [1], in test [2], in test [4] and in [7] was inactive. Also, the Potency entry in test [3], in [5] and in test [6] was “inactive” throughout.
Take `C=CCCCCCCCCC(=O)OCC`: the outcome in test [1], in test [2], in [4] and in test [7] was inactive. Moreover, the Potency entry in test [3], in [5], in test [6] and in test [8] was “inactive” each time.
Consider `Clc1cc(Cl)cc(Cl)c1`, for which the result in test [1], in test [2], in test [4] and in [7] was inactive. In addition, the Potency result in test [3], in test [5], in test [6] and in test [8] was “inactive” throughout.
For the molecule `CCCCCCC1CCC(=O)O1` (centres undefined), the outcome in test [1], in test [2], in [4] and in test [7] was inactive. Further, the Potency result in test [3], in test [5], in [6] and in [8] was “inactive” in each case.
On to `COCCOCC(OC)OC`, for which the outcome in [1], in test [2], in test [4] and in test [7] was inactive. The Potency result in test [3], in test [5] and in test [6] was “inactive” in each case.
With `O=C(O)CCCC[P+](c1ccccc1)(c1ccccc1)c1ccccc1`, the outcome in [1], in [2], in [4] and in test [7] was inactive. Further, the Potency result in test [3], in [5], in [6] and in test [8] was “inactive” each time.
As for `CC1=CCC(O)(C(C)C)CC1` (centres undefined), the outcome in [1], in test [2], in test [4] and in [7] was inactive. Further, the Potency result in test [3], in [5], in [6] and in test [8] was “inactive” in each case.
Regarding `CNCC(O)c1ccc(O)c(O)c1` (centres undefined), the result in test [1], in test [2], in [4] and in test [7] was inactive. The Potency entry in test [3], in [5], in [6] and in test [8] was “inactive” throughout.
In the case of `C=CCOCC(O)CO` (centres undefined), the outcome in test [1], in test [2], in test [4] and in [7] was inactive. Also, the Potency result in [3], in test [5], in test [6] and in test [8] was “inactive” throughout.
For the molecule `CC(C)c1ccc2ncccc2c1`, the result in test [1], in test [2], in test [4] and in [7] was inactive. In addition, the Potency entry in [3], in test [5], in test [6] and in test [8] was “inactive” throughout.
Regarding `Cc1ccc(C(=O)Nc2ccc(S(=O)(=O)O)c3cc(S(=O)(=O)O)cc(S(=O)(=O)O)c23)cc1NC(=O)c1cccc(NC(=O)Nc2cccc(C(=O)Nc3cc(C(=O)Nc4ccc(S(=O)(=O)O)c5cc(S(=O)(=O)O)cc(S(=O)(=O)O)c45)ccc3C)c2)c1`, the result in test [1], in test [2], in [9], in [4] and in test [7] was inactive. Further, the Potency entry in [5] and in [8] was “inactive” in each case.
Take `CCN(CC#N)c1cccc(C)c1`: the outcome in test [1], in test [2], in test [4] and in test [7] was inactive. Also, the Potency result in test [3], in test [5] and in test [6] was “inactive” in each case.
As to `C1CCC2(CCCCO2)OC1`, the result in test [1], in test [2], in test [4] and in [7] was inactive. The Potency entry in [3], in test [5], in test [6] and in test [8] was “inactive” each time.
On to `CC[C@H]1OC(=O)[C@H](C)[C@@H](O[C@H]2C[C@@](C)(OC)[C@@H](O)[C@H](C)O2)[C@H](C)[C@@H](O[C@@H]2O[C@H](C)C[C@H](N(C)C)[C@H]2O)[C@](C)(OC)C[C@@H](C)C(=O)[C@H](C)[C@@H](O)[C@]1(C)O`, for which the outcome in [1], in [2], in [9], in test [4] and in test [7] was inactive. Further, in [6], the Potency entry is “inactive”.
In the case of `CC(=O)c1cnccn1`, the outcome in [1], in test [2], in [4] and in [7] was inactive. For the same molecule, the Potency entry in test [3], in test [5], in [6] and in test [8] was “inactive” each time.
As for `CCCCN(CCC(=O)OCC)C(C)=O`, the result in test [1], in test [2], in test [4] and in [7] was inactive. Further, the Potency entry in test [3], in test [5], in [6] and in [8] was “inactive” in each case.
Turning to `CC(=O)C1CCCCC1=O` (centres undefined), the result in test [1], in test [2], in [4] and in test [7] was inactive. Also, the Potency result in test [3], in [5], in test [6] and in test [8] was “inactive” each time.
In the case of `CC(CO)(CO)[N+](=O)[O-]`, the outcome in [1], in test [2], in test [4] and in test [7] was inactive. Further, the Potency result in [3], in test [5], in test [6] and in test [8] was “inactive” throughout.
On to `CN(C)CCCN(C)CCCN(C)C`, for which the result in [1], in [2], in test [4] and in test [7] was inactive. Moreover, the Potency result in [3], in [5], in test [6] and in test [8] was “inactive” throughout.
For `CCCC[N+](C)(CCCC)CCCC`, the outcome in test [1], in test [2], in test [4] and in test [7] was inactive. Besides, the Potency entry in test [3], in test [5], in test [6] and in test [8] was “inactive” throughout.
Regarding `CCOC(=O)COC(=O)c1ccccc1C(=O)OCC`, the outcome in test [1], in [2], in [4] and in test [7] was inactive. The Potency entry in test [3], in [5], in [6] and in test [8] was “inactive” in each case.
Turning to `CCCCCC(=O)OCCc1ccccc1`, the outcome in test [1], in test [2], in [4] and in [7] was inactive. For the same molecule, the Potency result in test [3], in test [5], in test [6] and in test [8] was “inactive” throughout.
`CCCCN1C=CN(C)C1`: the viability change, negative = cytotoxic in test [1] was 0.923% [at 19 µM]; in test [5], 3.43% [at 19 µM]; in test [6], 0.731% [at 19 µM]. The activity change, negative = inhibition in test [2] is 8.85% [at 19 µM]; in test [3] it was -8.42% [at 19 µM]; in test [8] it was 0.745% [at 19 µM]. The activity change, negative = cytotoxicity in [4] was 5.24% [at 19 µM]. The activity change in test [7] was 1.75% [at 18.9 µM].
Take `CN1CCC(=C2c3ccccc3CCc3cccnc32)CC1`: the outcome in test [1], in test [2], in test [4] and in test [7] was inactive. For the same molecule, in test [3], the Potency entry was “inactive”. The Potency in [8] was 13.3 µM (active).
Turning to `C=COC(=O)C(C)(CC)CCC(C)C` (centres undefined), the outcome in test [1], in [2] and in test [7] was inactive. Further, the Potency result in test [5] and in test [8] was “inactive” in each case.

The values above are taken from PubChem BioAssay (Tox21).
